Consider 20 compounds from PubChem BioAssay (NCI).

Some test systems named below: NCI-H23 lung; NCI-H226 lung; NCI-H322M lung; HOP-62 NSCLC; NCI-H460 lung; HOP-92 NSCLC; NCI-H522 lung; A549/ATCC NSCLC; 786-0 renal; COLO 205 colon.
Assay in all cases: NCI-60 one-dose screen, 48 h (100 = growth as untreated, 0 = no growth, -100 = all killed)
Common to all, as to settings: 10 µM unless noted

Compounds without any hit were thinned out: in the full panel of roughly 83,000, 20% have a hit.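 Testing used 96-well plates and a 48-hour single-concentration exposure. Example: -40 means 40% of the starting cells died.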 Values without a mark were called inactive. The source made the active and inactive calls. How the source made its calls: active means growth percent below 10; inactive means the rest.

For the compound `COc1ccc(-c2[nH]c3ccccc3c2-c2ccc(OC)cc2)cc1`, the growth was 53% with NCI-H23 lung; 112% with NCI-H226 lung; 84.2% in the test with NCI-H322M lung; 51.9% with HOP-62 NSCLC; 43.2% in the test on NCI-H460 lung; 42.6% in the test on HOP-92 NSCLC. The growth in the test on NCI-H522 lung is 55.6%; with A549/ATCC NSCLC it was 75.7%; in the test on 786-0 renal it was 51.7%; in the test on COLO 205 colon it was 75.3%.
As for `COc1ccc(NC(=O)Nc2ccccc2CNc2nc(Nc3ccc(OCCN4CCCC4)cc3)ncc2Cl)cc1`, the growth in the test with NCI-H23 lung was 43.1%; in the test on NCI-H226 lung, 76.1%; in the test on NCI-H322M lung, 36.5%; in the test with HOP-62 NSCLC it was 6.02% (active); in the test on NCI-H460 lung, -70.9% (active); with HOP-92 NSCLC, 4.83% (active). Moreover, the growth was -3.26% (active) in the test on NCI-H522 lung, 18.4% with A549/ATCC NSCLC, -84% (active) in the test on 786-0 renal and 1.65% (active) with COLO 205 colon.
`O=C1OCC2=C1C(c1cccc(C(F)(F)F)c1)c1cc3c(cc1N2CCO)OCCO3` (stereo not given): the growth was 28.5% in the test with NCI-H23 lung; 52.3% in the test on NCI-H226 lung; 51.3% in the test with NCI-H322M lung; 23.5% in the test with HOP-62 NSCLC; 7.21% (active) in the test with NCI-H460 lung; 63.3% in the test on HOP-92 NSCLC. Further, the growth with NCI-H522 lung is 7.2% (active); in the test with A549/ATCC NSCLC it was 16.3%; in the test with 786-0 renal it was 25.5%; in the test with COLO 205 colon, -17.7% (active).
Regarding `O=[N+]([O-])c1cc(C(F)(F)F)ccc1Sc1ccc(C(F)(F)F)cc1[N+](=O)[O-]`, the growth in the test on NCI-H23 lung is 63.1%; with NCI-H226 lung, 90.9%; in the test on NCI-H322M lung it was 112%; in the test with HOP-62 NSCLC, 94.6%; with NCI-H460 lung, 74.4%; in the test on HOP-92 NSCLC, 120%. Moreover, the growth in the test on NCI-H522 lung was 77.9%; with A549/ATCC NSCLC, 93.4%; with 786-0 renal, 103%; in the test with COLO 205 colon it was 123%.
`COc1cccc(NC(=O)c2sc3nc(C)c(C(O)c4ccccc4)cc3c2N)c1` (stereo not given): the growth in the test with NCI-H23 lung is 22.9%; in the test on NCI-H226 lung, 55%; in the test with NCI-H322M lung, 49.7%; with HOP-62 NSCLC, 32.5%; in the test with NCI-H460 lung it was 4.01% (active); in the test with HOP-92 NSCLC, 58.6%. Also, the growth was 0.582% (active) in the test on NCI-H522 lung, 22.4% in the test on A549/ATCC NSCLC, 34.4% in the test with 786-0 renal and 5.41% (active) with COLO 205 colon.
Turning to `Clc1ccc2c(NCCN3CCN(c4ccnc(N5CCCC5)n4)CC3)ccnc2c1`, the growth was 56.8% in the test with NCI-H23 lung; 80.3% in the test on NCI-H226 lung; 44.3% in the test on NCI-H322M lung; 77.3% with HOP-62 NSCLC; 16.7% with NCI-H460 lung; 23.3% in the test with HOP-92 NSCLC. Besides, the growth in the test on NCI-H522 lung was 45%; in the test with A549/ATCC NSCLC, 24.6%; in the test on 786-0 renal, 29.4%; in the test on COLO 205 colon, -46.5% (active).
Consider `C[N+]1=C(/C=C\C=C\c2ccccc2)C(C)(C)c2ccccc21`, for which the growth in the test with NCI-H23 lung is 18.7%; in the test with NCI-H226 lung, 63.8%; with NCI-H322M lung, 81.2%; with HOP-62 NSCLC, 52%; in the test with NCI-H460 lung, 43.4%; in the test on HOP-92 NSCLC, -7.51% (active). For the same compound, the growth was -3.08% (active) in the test on NCI-H522 lung, 28% in the test on A549/ATCC NSCLC, 33.6% in the test on 786-0 renal and -43.4% (active) in the test with COLO 205 colon.
For `OCCN1CCN(c2cc(-c3cccc(OC(F)(F)F)c3)nc3ccc(N4CCCC4)cc23)CC1`, the growth was 74.4% in the test with NCI-H23 lung; 70.1% in the test on NCI-H226 lung; 80% in the test on NCI-H322M lung; 48.4% with HOP-62 NSCLC; 11.3% in the test with NCI-H460 lung; 34.1% with HOP-92 NSCLC. Also, the growth in the test with NCI-H522 lung is 66.4%; in the test on A549/ATCC NSCLC it was 36.2%; in the test with 786-0 renal it was 63.1%; with COLO 205 colon it was -18.8% (active).
For the compound `CC1(Cc2ccccc2)CC2=C(C(=O)O1)C(c1ccccc1)NC(=O)N2` (stereo not given), the growth is 100% in the test with NCI-H23 lung; 101% in the test with NCI-H226 lung; 98.6% in the test with NCI-H322M lung; 97.4% with HOP-62 NSCLC; 110% with NCI-H460 lung; 77% in the test on HOP-92 NSCLC. In addition, the growth with NCI-H522 lung is 95.4%; in the test with A549/ATCC NSCLC, 112%; in the test on 786-0 renal it was 100%; in the test on COLO 205 colon, 106%.
For the compound `CCOc1ccccc1NC(=O)c1cc2ccccc2cc1O`, the growth was 16.4% in the test on NCI-H23 lung; 71.8% in the test on NCI-H226 lung; 84.1% with NCI-H322M lung; 98.4% in the test with HOP-62 NSCLC; 26.9% in the test with NCI-H460 lung; 5.82% (active) in the test on HOP-92 NSCLC. The growth in the test on NCI-H522 lung is 12.9%; in the test with A549/ATCC NSCLC it was 36.8%; with 786-0 renal, 70.7%; with COLO 205 colon, 111%.
For the compound `Cc1cnc(C(=O)NNc2nc3sc4c(c3c(=O)[nH]2)C(C)CCC4)cn1` (stereo not given), the growth in the test with NCI-H23 lung is 22.9%; in the test with NCI-H226 lung, -8.7% (active); in the test on NCI-H322M lung, 25.3%; in the test with HOP-62 NSCLC, 8.82% (active); with NCI-H460 lung it was 5.04% (active); in the test on HOP-92 NSCLC it was 43.6%. Moreover, the growth in the test on NCI-H522 lung was 26.1%; in the test with A549/ATCC NSCLC, 12.3%; in the test with 786-0 renal it was 11.2%; in the test with COLO 205 colon, 11.2%.
Take `COc1ccc(C2=C(CN)C(O)NC(=NCC(=O)c3ccc4ccccc4c3)N2)cc1` (stereo not given): the growth in the test with NCI-H23 lung was 103%; in the test on NCI-H226 lung it was 100%; in the test with NCI-H322M lung it was 104%; in the test with HOP-62 NSCLC it was 98.7%; in the test with NCI-H460 lung, 114%; with HOP-92 NSCLC it was 113%. In addition, the growth in the test with NCI-H522 lung is 86%; in the test with A549/ATCC NSCLC, 95.5%; with 786-0 renal, 98.5%; in the test on COLO 205 colon, 87.4%.
Take `COc1cc(N=Nc2ccc(O)c3ncccc23)c2ncccc2c1`: the growth is 50.2% in the test with NCI-H23 lung; 64.6% in the test on NCI-H226 lung; 55.9% in the test on NCI-H322M lung; 42.7% in the test with HOP-62 NSCLC; 17.4% in the test with NCI-H460 lung; 32.4% in the test with HOP-92 NSCLC. Besides, the growth is 15.9% with NCI-H522 lung, 8.08% (active) in the test on A549/ATCC NSCLC, 24.3% in the test with 786-0 renal and 52.4% in the test with COLO 205 colon.
For the compound `COc1ccc(C(c2cc(OC)c(OC)c(OC)c2)n2ccnc2)cc1O` (stereo not given), the growth in the test on NCI-H23 lung is 38.9%; with NCI-H226 lung, 68.7%; in the test on NCI-H322M lung it was 48.2%; with HOP-62 NSCLC, 29.5%; with NCI-H460 lung, 6.11% (active); in the test on HOP-92 NSCLC it was 25.8%. In addition, the growth was 12.1% in the test on NCI-H522 lung, 12.8% in the test on A549/ATCC NSCLC, 20% with 786-0 renal and -9.99% (active) in the test on COLO 205 colon.
With `Cc1ccc(-c2nc3nc(-c4ccccc4)nc(N4CCCNCC4)c3o2)cc1`, the growth in the test on NCI-H23 lung was 19.4%; with NCI-H226 lung, 88.9%; in the test on NCI-H322M lung, -6.9% (active); with HOP-62 NSCLC it was -27.1% (active); in the test on NCI-H460 lung, -57.7% (active); in the test on HOP-92 NSCLC, -33.5% (active). Further, the growth in the test on NCI-H522 lung is -69.6% (active); in the test on A549/ATCC NSCLC, -66.5% (active); in the test with 786-0 renal, -97.1% (active); in the test on COLO 205 colon it was -86.9% (active).
Take `C#CCOc1cccc(Nc2ncc3ncn(C4CCN(C(=O)CCl)C4)c3n2)c1` (stereo not given): the growth in the test with NCI-H23 lung is 45.2% [6.25 µM]; in the test on NCI-H226 lung, 23.3% [6.25 µM]; with NCI-H322M lung, 78.6% [6.25 µM]; in the test on HOP-62 NSCLC, 78.3% [6.25 µM]; in the test with NCI-H460 lung, 72.1% [6.25 µM]; in the test with HOP-92 NSCLC, 73% [6.25 µM]. Further, the growth in the test on NCI-H522 lung was -77.4% [6.25 µM] (active); with A549/ATCC NSCLC, 78.5% [6.25 µM]; in the test with 786-0 renal, -4.37% [6.25 µM] (active); in the test on COLO 205 colon, -84% [6.25 µM] (active).
For `CCOC(=O)CCCn1c(-c2ccccc2)cc(-c2ccccc2)c(C#N)c1=O`, the growth was 83.5% in the test on NCI-H23 lung; 89.5% in the test with NCI-H226 lung; 97.8% in the test with NCI-H322M lung; 93.7% in the test on HOP-62 NSCLC; 65.4% in the test with NCI-H460 lung; 48.3% with HOP-92 NSCLC. The growth in the test with NCI-H522 lung is 70.1%; in the test on A549/ATCC NSCLC, 84.3%; in the test on 786-0 renal, 88.8%; with COLO 205 colon, 98.4%.
For the compound `O=C(Nc1ncc(Cc2cccc(C(F)(F)F)c2)s1)c1ccc(-n2cnnn2)cc1`, the growth in the test on NCI-H23 lung was 55%; with NCI-H226 lung, 69.3%; with NCI-H322M lung, 86.1%; in the test with HOP-62 NSCLC, 104%; in the test with NCI-H460 lung, 30.5%; in the test with HOP-92 NSCLC, 86.2%. The growth is 54.5% in the test on NCI-H522 lung, 34.4% with A549/ATCC NSCLC, 66.1% with 786-0 renal and 121% in the test with COLO 205 colon.
As for `CCN(CC)CC#CCOC(=O)[C@]1(C)CCC[C@]2(C)c3ccc(C(C)C)cc3CC[C@@H]12`, the growth is 70.8% in the test with NCI-H23 lung; 82.5% with NCI-H226 lung; 93.7% in the test with NCI-H322M lung; 96.2% in the test with HOP-62 NSCLC; 97.9% with NCI-H460 lung; 76.7% with HOP-92 NSCLC. Moreover, the growth was 80.6% in the test with NCI-H522 lung, 87.5% with A549/ATCC NSCLC, 81.2% in the test with 786-0 renal and 80.2% in the test with COLO 205 colon.
For `CCCCCCCCCCCCCCCC(=O)O[C@@H]1[C@@H](O)[C@@H](O)C([C@H](NC(=O)[C@@H]2C[C@@H](CCC)CN2C)[C@H](C)Cl)O[C@@H]1SC` (stereo not given in full), the growth with NCI-H23 lung is 102%; in the test with NCI-H226 lung it was 91.2%; with NCI-H322M lung it was 97.8%; in the test on HOP-62 NSCLC, 101%; in the test on NCI-H460 lung, 110%; in the test on HOP-92 NSCLC, 118%. In addition, the growth in the test on NCI-H522 lung is 130%; with A549/ATCC NSCLC, 102%; in the test on 786-0 renal, 91.8%; with COLO 205 colon, 103%.
